Screens (PubChem BioAssay)
Sampled rows, rich in hits. Any-hit rate of the full collection: about 2.9%.
PLCb3 inh: PLC-beta3 (human) inhibition, primary screen. Purified PLC-beta3, fluorogenic substrate, fluorescence. inhibition, % at 12.2 µM. actives 0.18% (n = 370,000). AID 720704; in the data active means inhibition above about 11%;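 further: 0% = median of compound wells on plate and 100% = full blocker control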
ADAM10 inh: inhibitors of human ADAM10 | AID 720582 | actives 0.62% (n = 370,000) | inhibition, % at 7 µM | recombinant ADAM10, EDANS/DABCYL FRET peptide cleavage, 3 h;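 active means inhibition above a per-campaign cutoff equal to the mean of compounds falling between control-based bounds plus 3 SD, cut at about 20% in these data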;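 further: 0% = DMSO wells while the 100% control is not disclosed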
PLCg1 inh: PLC-gamma1 (human) inhibition, primary screen | P19174 | purified PLC-gamma1, fluorogenic substrate, fluorescence | inhibition, % at 12.2 µM | actives 0.84% (n = 370,000) | AID 720700
ADAM17 inh: ADAM17 inhibition, QFRET primary screen; P78536; recombinant ADAM17, EDANS/DABCYL FRET peptide cleavage; inhibition, % at 6.95 µM; actives 0.83% (n = 370,000); AID 720648;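 active means inhibition above the mean of compounds lying between control limits plus 3 SD, set per campaign, cut at about 8.5% in these data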;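 further: 0% = DMSO-only wells as the low control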
Target sequence (P78536 215-824 limits assumed): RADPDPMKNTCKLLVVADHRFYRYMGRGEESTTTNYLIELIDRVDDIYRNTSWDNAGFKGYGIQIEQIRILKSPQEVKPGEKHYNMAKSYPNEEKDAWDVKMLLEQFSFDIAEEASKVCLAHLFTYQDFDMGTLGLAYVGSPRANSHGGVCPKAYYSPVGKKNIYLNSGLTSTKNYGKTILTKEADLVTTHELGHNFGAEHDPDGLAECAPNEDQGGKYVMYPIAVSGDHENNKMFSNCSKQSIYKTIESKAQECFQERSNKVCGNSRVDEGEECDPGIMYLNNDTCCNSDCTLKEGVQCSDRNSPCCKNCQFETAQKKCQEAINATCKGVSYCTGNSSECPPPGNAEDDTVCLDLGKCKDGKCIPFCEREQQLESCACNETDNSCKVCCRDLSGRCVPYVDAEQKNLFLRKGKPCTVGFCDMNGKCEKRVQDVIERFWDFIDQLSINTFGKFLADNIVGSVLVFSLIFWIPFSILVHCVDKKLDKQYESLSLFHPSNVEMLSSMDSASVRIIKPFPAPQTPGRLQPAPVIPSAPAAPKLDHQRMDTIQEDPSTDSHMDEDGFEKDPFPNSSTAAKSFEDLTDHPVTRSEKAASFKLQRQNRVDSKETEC
proKLK7 act: activates the human kallikrein-7 zymogen; P49862; purified proKLK7, EDANS-DABCYL substrate fluorescence; 100% is mature enzyme control, 0% vehicle; activation, % at 7 µM; actives 0.9% (n = 370,000); AID 652039;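 active means activation above the mean of all tested compounds plus 3 SD, computed per campaign excluding outliers beyond control limits, cut at about 13% in these data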
ADAM10 counter: ADAM10 inhibition, counter-screen for ADAM17 exosite hits; shares compounds with ADAM17 inh; recombinant ADAM10, EDANS/DABCYL FRET peptide cleavage, 3 h; inhibition, % at 6.95 µM; actives 47% (n = 2,900); AID 743256;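 active means mean inhibition over the triplicate runs exceeds the activity threshold set in the earlier primary screen, cut at about 20% in these data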;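 further: 0% = DMSO wells and 100% = marimastat wells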
ADAM17 confirm: human ADAM17 inhibition, confirmation. inhibition, % at 6.95 µM. recombinant ADAM17, EDANS/DABCYL QFRET peptide cleavage. actives 65% (n = 2,900). shares compounds with ADAM17 inh. AID 743257;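 active means mean inhibition across replicates above the hit cutoff set in the primary screen, cut at about 8.5% in these data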;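 further: 0% = DMSO wells and 100% = marimastat wells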
PLCgamma1 ctr: counter-screen for PLC-beta3 inhibitors: inhibitors of human PLC-gamma1 | shares compounds with PLCg1 inh | purified PLC-gamma1, fluorogenic substrate, fluorescence | inhibition, % at 12.3 µM | actives 3.1% (n = 3,300) | AID 743258
PLCb3 confirm: human PLC-beta3 inhibition, confirmation | shares compounds with PLCg1 inh | purified PLC-beta3, fluorogenic substrate fluorescence | inhibition, % at 12.3 µM | actives 1% (n = 3,300); in the data active means inhibition above about 11%
Starred values were filed as active, the others as inactive. Unless noted, no stated cut-off is given here; in the data, active means inhibition above about 9.5%; inactive means the rest.

For CC(C)=CCc1c(O)cc2c(c1O)C(=O)CC(c1ccc(O)cc1)O2 (stereo not given) the results were PLCb3 inh 3, ADAM10 inh 19, PLCg1 inh 2, ADAM17 inh 9.3*, proKLK7 act -1, ADAM10 counter 37* and ADAM17 confirm 20*.
Screening COC(=O)C1=C(c2ccccc2OCc2ccccc2)C[C@@H]2CC[C@H]1N2C(=O)NC1CCN(Cc2ccccc2)CC1 returned PLCb3 inh 7, ADAM10 inh 3, PLCg1 inh 7, ADAM17 inh 2 and proKLK7 act 0.
CSCCC(c1nnnn1C1CCCC1)N1CCC(n2c(=O)[nH]c3ccccc32)CC1 (stereo not given) was read as PLCb3 inh -1, ADAM10 inh 4, PLCg1 inh 10*, ADAM17 inh 9.2*, proKLK7 act 0, ADAM10 counter 16, ADAM17 confirm 11*, PLCgamma1 ctr -2 and PLCb3 confirm 3.
Screening C=C(C=O)CC1CC(O)[C@]2(C)OC3CC4OC5C[C@]6(C)O[C@]7(C)CCC8OC9C[C@]%10(C)OC%11C(C)=CC(=O)OC%11CC%10OC9C[C@@H](C)C8OC7CC6O[C@]5(C)C/C=C\C4OC3CC2O1 (stereo not given in full) returned PLCb3 inh 2, ADAM10 inh -4, PLCg1 inh -3 and ADAM17 inh -3.
CC1CN=C(NCc2ccccc2Cl)S1 (stereo not given) was read as PLCb3 inh -1, ADAM10 inh 15, PLCg1 inh 8, ADAM17 inh 1 and proKLK7 act 0.
For CC(c1ccccc1)n1cncc1C(=O)O (stereo not given) the results were PLCb3 inh 6, ADAM10 inh 3, PLCg1 inh 11*, ADAM17 inh 9.4*, proKLK7 act 0, ADAM10 counter 15, ADAM17 confirm 11*, PLCgamma1 ctr -6 and PLCb3 confirm -5.
For COC(=O)C1=C(c2ccc(S(C)(=O)=O)cc2)C[C@@H]2CC[C@H]1N2C the results were PLCb3 inh 1, ADAM10 inh -1, PLCg1 inh -2, ADAM17 inh -2 and proKLK7 act 0.
For CSCCC(c1nnnn1Cc1ccccc1)N1CCC2(CC1)C(=O)NCN2c1ccccc1 (stereo not given) the results were PLCb3 inh 1, ADAM10 inh 9, PLCg1 inh 11*, ADAM17 inh 11*, proKLK7 act 1, ADAM10 counter 8, ADAM17 confirm 6, PLCgamma1 ctr -1 and PLCb3 confirm 0.
`O=C1C(=O)c2ccccc2-c2ccccc21` gave PLCb3 inh 2, ADAM10 inh -1, PLCg1 inh 57*, ADAM17 inh 1, proKLK7 act 0, PLCgamma1 ctr 43* and PLCb3 confirm 6.
Screening CCNC(=O)[C@H]1O[C@@H](n2cnc3c(N)ncnc32)[C@H](O)[C@@H]1O returned PLCb3 inh 1, ADAM10 inh 5, PLCg1 inh 1, ADAM17 inh -4 and proKLK7 act 0.
c1ccc(-c2nc(N3CCOCC3)s[n+]2-c2ccccc2)cc1 was read as PLCb3 inh 2, ADAM10 inh 1, PLCg1 inh 3, ADAM17 inh 3 and proKLK7 act -1.
Screening CC1(C)CC(=O)C(C2(O)C(=O)NC(=O)NC2=O)=C(O)C1 returned PLCb3 inh -2, ADAM10 inh 3, PLCg1 inh -1, ADAM17 inh 0 and proKLK7 act 0.
